About 1,500 (3.8%) of roughly 39,000 compounds were called active. What follows is part of a selection rich in actives, with near analogues and random picks from the rest.
Each molecule was assayed on HSkMC (human skeletal muscle cells) (assay: cytotoxicity call (relative viability < 0.9)). Details: 10 µM.

SMILES	cytotoxicity call
COc1ccc(S(=O)(=O)N(C)C[C@H]2Oc3ccc(NC(=O)Nc4c(C)noc4C)cc3C(=O)N([C@@H](C)CO)C[C@H]2C)cc1	inactive
COc1ccccc1CNC(=O)C[C@H]1CC[C@@H]2[C@H](COC[C@H](O)CN2C(=O)Nc2ccc(F)cc2)O1	inactive
O=C(NCCN1CCCC1)[C@H]1[C@H](CO)[C@H]2Cn3c(cccc3=O)[C@H]2N1C(=O)c1ccccc1	inactive
C[C@@H]1CCCCO[C@@H](CN(C)S(=O)(=O)c2ccc(F)cc2)[C@@H](C)CN([C@@H](C)CO)C(=O)c2cc(NC(=O)NC3CCCCC3)ccc2O1	inactive
COc1ccccc1-c1cccc(-c2nc(C(=O)NCc3ccncc3)cc3c2[C@@H](CCO)N([S@@](=O)C(C)(C)C)C3)c1	inactive
CC(C)(ON=C(C(=O)NC1C(=O)N2C(C(=O)[O-])=C(C[n+]3ccccc3)CSC12)c1csc(N)n1)C(=O)O (configuration not stated)	inactive
C[C@@H]1CCCCO[C@@H](CN(C)CC2CCCCC2)[C@@H](C)CN([C@H](C)CO)C(=O)c2cc(NC(=O)Nc3ccc4c(c3)OCO4)ccc2O1	inactive
COc1ccc(NC(=O)N(C)C[C@H]2OCc3cnnn3CCCC(=O)N([C@H](C)CO)C[C@@H]2C)c(OC)c1	inactive
CCCCOCCOc1ccc(-c2ccc3c(c2)/C=C(/C(=O)Nc2ccc([S@@](=O)Cc4cncn4CCC)cc2)CCCN3CC(C)C)cc1	active
Cc1noc(C)c1S(=O)(=O)Nc1ccc2c(c1)C(=O)N([C@H](C)CO)C[C@H](C)[C@@H](CN(C)Cc1ccc(Oc3ccccc3)cc1)O2	inactive
NC(=O)CCN1C(=O)c2ccccc2C1=O	inactive
C[C@H]1CCCCO[C@H](CN(C)S(=O)(=O)c2cn(C)cn2)[C@@H](C)CN([C@@H](C)CO)C(=O)c2cc(NC(=O)Nc3ccc(C(F)(F)F)cc3)ccc2O1	inactive
C[C@@H]1CCCCO[C@H](CN(C)Cc2ccc(Cl)c(Cl)c2)[C@@H](C)CN([C@H](C)CO)C(=O)c2cc(NS(=O)(=O)c3ccc(Cl)cc3)ccc2O1	inactive
CC(=NNC(=O)c1nnn(-c2nonc2N)c1CN1CCC(C)CC1)c1cccc(Br)c1	inactive
COc1ccc(CN(C)C[C@H]2Oc3ccc(NC(=O)Nc4ccc(C(F)(F)F)cc4)cc3CC(=O)N([C@@H](C)CO)C[C@H]2C)cc1	active
COCC(=O)N1CC[C@]2(CC1)CN([C@@H](CO)c1[nH]c3cc(ccc3c12)OC)S(=O)(=O)C	inactive
Nc1ncnc2c1c(-c1ccc(Cl)cc1)nn2-c1cccc(-c2cnnn2Cc2cccc(-c3ccccc3)c2)c1	active
C[C@@H]1CCCCO[C@H](CN(C)CC2CCCCC2)[C@H](C)CN([C@H](C)CO)C(=O)c2cc(NC(=O)Nc3ccc(C(F)(F)F)cc3)ccc2O1	active
O=C(C[C@@H]1C=C[C@H](NC(=O)c2ccncc2)[C@@H](CO)O1)NCc1ccncn1	inactive
COc1ccc(S(=O)(=O)Nc2ccc3c(c2)C(=O)N([C@@H](C)CO)C[C@H](C)[C@@H](CN(C)S(=O)(=O)c2cccs2)O3)cc1	inactive
COc1ccc(S(=O)(=O)N(C)C[C@H]2OCCCC[C@H](C)Oc3ccc(NC(=O)C4CCCCC4)cc3C(=O)N([C@H](C)CO)C[C@H]2C)cc1	inactive

SMILES	cytotoxicity call
C[C@H](CO)N1C[C@H](C)[C@@H](CN(C)S(=O)(=O)c2cn(C)cn2)OCc2ccccc2-c2ccccc2C1=O	inactive
C[C@@H]1CN([C@H](C)CO)C(=O)c2cccc(NC(=O)c3ccc(-c4nccs4)cc3)c2O[C@H]1CN(C)Cc1ccc(Oc2ccccc2)cc1	inactive
C[C@@H]1CN([C@H](C)CO)C(=O)Cc2cc(NC(=O)Cc3cn(C)c4ccccc34)ccc2O[C@H]1CN(C)Cc1ccc(Cl)c(Cl)c1	active
Cc1noc(C)c1S(=O)(=O)Nc1ccc2c(c1)CC(=O)N([C@@H](C)CO)C[C@H](C)[C@H](CN(C)S(C)(=O)=O)O2	inactive
Cc1cc(C)n2nc(N)nc2n1	inactive
CN1C(=O)[C@@H]2[C@H](N=CN2CCCO)N(C)C1=O	inactive
COc1ccc(NC(=O)Nc2ccc3c(c2)C(=O)N([C@H](C)CO)C[C@@H](C)[C@H](CN(C)Cc2ccc(C(F)(F)F)cc2)O3)cc1	inactive
COc1ccc(S(=O)(=O)Nc2ccc3c(c2)C(=O)N([C@@H](C)CO)C[C@@H](C)[C@@H](CN(C)Cc2ccc(C(F)(F)F)cc2)OCCCC[C@H](C)O3)cc1	inactive
CC(C)C[C@@H]1C(=O)O[C@H](C)C(=O)N(C)[C@@H](CC(C)C)C(=O)O[C@H](Cc2ccc(N3CCOCC3)cc2)C(=O)N(C)[C@@H](CC(C)C)C(=O)O[C@H](C)C(=O)N(C)[C@@H](CC(C)C)C(=O)O[C@H](Cc2ccc(N3CCOCC3)cc2)C(=O)N1C	active
NC(CC(=O)N1CCn2c(nnc2C(F)(F)F)C1)Cc1cc(F)c(F)cc1F.O.O=P(O)(O)O (configuration not stated)	inactive
C=CCC[C@H](Cc1ccc(F)cc1)C(=O)OC[C@@H](NC(=O)[C@H](CC=C)CC(=O)N(CCO)Cc1ccccc1)c1ccccc1	inactive
COc1ccccc1C#Cc1cnc2c(c1)C(=O)N([C@H](C)CO)C[C@@H](C)[C@H](CN(C)C(=O)c1ccc3c(c1)OCO3)O2	inactive
C[C@H]1CCCCO[C@@H](CN(C)C(=O)Cc2ccccc2)[C@@H](C)CN([C@@H](C)CO)C(=O)c2cc(NS(=O)(=O)c3cccs3)ccc2O1	inactive
C[C@@H]1CCCCO[C@@H](CN(C)Cc2ccc(C(F)(F)F)cc2)[C@H](C)CN([C@@H](C)CO)C(=O)c2cc(NC(=O)Nc3cccc4ccccc34)ccc2O1	inactive
C[C@H]1CCCCO[C@H](CN(C)C(=O)Nc2ccc(C(F)(F)F)cc2)[C@@H](C)CN([C@@H](C)CO)C(=O)c2cc(NS(=O)(=O)c3ccc(F)cc3)ccc2O1	active
CCCNc1nc(Nc2ccc(C#N)cc2)ncc1C#CCCCNC(=O)[C@H](C)N(C)C(=O)/C=C/CN(C)C	active
CN1CCC(=C2c3ccccc3Sc3ccccc32)CC1.O=C(O)C=CC(=O)O	inactive
C[C@@H]1CN([C@H](C)CO)C(=O)c2cccc(NC(=O)Nc3ccc(C(F)(F)F)cc3)c2O[C@@H]1CN(C)C(=O)Nc1ccc(C(F)(F)F)cc1	active
C[C@@H]1CCCCO[C@H](CN(C)C(=O)Nc2cccc3ccccc23)[C@@H](C)CN([C@H](C)CO)C(=O)c2cc(NC(=O)NC3CCCCC3)ccc2O1	inactive
Cc1ccc(S(=O)(=O)Nc2ccc3c(c2)C(=O)N([C@H](C)CO)C[C@@H](C)[C@@H](CN(C)S(C)(=O)=O)OCCCC[C@H](C)O3)cc1	inactive
Cc1ccc(S(=O)(=O)Nc2ccc3c(c2)CC(=O)N([C@@H](C)CO)C[C@@H](C)[C@@H](CN(C)Cc2ccc(Cl)c(Cl)c2)O3)cc1	active

From the antibiotic and cytotoxicity screens of Wong et al. (2023)
